These results are taken from ChEMBL document CHEMBL1961873, “Compounds: GSK PKIS; Assays: Nanosyn kinase panel” (2012).
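Also: mean inhibition value from the GSK PKIS kinase screening panel.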

In this experiment the target is T1, Serine/threonine-protein kinase Nek2 (Homo sapiens) (UniProt P51955).
T1 sequence (whole entry): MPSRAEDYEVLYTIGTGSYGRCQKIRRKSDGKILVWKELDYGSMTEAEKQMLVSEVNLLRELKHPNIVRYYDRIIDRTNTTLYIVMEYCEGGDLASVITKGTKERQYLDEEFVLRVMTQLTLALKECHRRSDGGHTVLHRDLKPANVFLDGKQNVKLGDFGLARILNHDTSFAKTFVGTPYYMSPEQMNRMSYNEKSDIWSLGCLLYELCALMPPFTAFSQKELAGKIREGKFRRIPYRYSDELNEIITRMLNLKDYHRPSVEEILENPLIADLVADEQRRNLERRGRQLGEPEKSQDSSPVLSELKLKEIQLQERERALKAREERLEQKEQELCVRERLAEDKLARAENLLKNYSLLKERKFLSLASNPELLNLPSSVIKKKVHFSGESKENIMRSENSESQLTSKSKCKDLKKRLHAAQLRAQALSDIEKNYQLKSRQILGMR
The settings on record: at 0.1 µM.
Regarding `CN1CCN(CCCNc2nc3ccc(Oc4ccc(NC(=O)Nc5cc(C(F)(F)F)ccc5F)cc4)cc3[nH]2)CC1`, the inhibition was 0.71%. The result for `NS(=O)(=O)c1ccc(N/N=C2\C(=O)Nc3ccc(-c4cnco4)cc32)cc1` reads 2.64%; that for `O=C1Nc2ccccc2/C1=C/Nc1ccc(-n2cncn2)cc1`, 4.4%. The value for `Cc1nnc(-c2ccc(C)c(-c3ccc(C(=O)NCc4ccc(Cl)cc4)cc3)c2)o1` was 4.28%; that for `CN(C)CCCNc1nccc(-c2c(-c3ccc(F)cc3)nn3cc(C(F)(F)F)ccc23)n1` was 1.87%; that for `COc1ccc2ncn(-c3cc(O[C@H](C)c4ccccc4Cl)c(C(N)=O)s3)c2c1` was 5.9%. Consider `CCS(=O)(=O)c1ccc(OC)c(Nc2ncc(-c3cccc(-c4ccccc4F)c3)o2)c1`, for which the inhibition came out at 0.99%. The result for `O=C(Nc1n[nH]c2cc(-c3ccccc3)ccc12)C1CC1` reads 5.82%. The result for `COc1ccc(-c2ccc3c(NC(=O)C4CC4)n[nH]c3n2)cc1` reads 1.84%.

For `COc1cc(Nc2ncc3c(C)nc(-c4cccc(C(F)(F)F)c4)n3n2)cc(OC)c1OC`, the inhibition came out at 7.77%. Take `Cc1ccc(NC(=O)c2ccoc2)cc1-c1ccc(C(=O)NCC2CC2)cc1`: the inhibition was 3.49%. The value for `Fc1ccc(-c2nc3n(c2-c2ccncc2)CCS3)cc1` was 4.83%; that for `NS(=O)(=O)c1ccc(N/N=C2\C(=O)Nc3ccc(C(=O)NCCCn4ccnc4)cc32)cc1` was 4.5%; that for `CCN(CC)Cc1ccc(Nc2nccc(-c3cnn4ncccc34)n2)cc1` was 4.07%. The result for `NC(=O)c1cc(-c2ccc(F)cc2)cc(-c2ccncc2)c1N` reads 4.7%; that for `Nc1nccc(-c2c(-c3ccc(F)cc3)ncn2C2CCC(O)CC2)n1` (centres undefined), -2.37%; that for `CCc1ccc(Oc2nccc(-c3c(-c4ccc(F)cc4)ncn3C3CCNCC3)n2)cc1`, 4.75%. The value for `C#Cc1cccc(Nc2ncnc3ccc(OCCCCNCCS(C)(=O)=O)cc23)c1` was 5.28%; that for `NC(=O)c1ccc(Oc2nccc(-c3c(-c4ccc(F)cc4)ncn3C3CCNCC3)n2)cc1` was 6.78%. `COC(=O)Nc1nc2ccc(Sc3ccc(NC(=O)Nc4cc(C(F)(F)F)ccc4F)cc3)cc2[nH]1`: the inhibition came out at 0.6%.

Consider `CCC(=O)Nc1ccc(C)c(-c2ccc(C(=O)NCC3CC3)cc2)c1`, for which the inhibition was found to be 4.55%.

Turning to `COc1cccc(-n2cnc3c(N/N=C/c4ccncc4)ncnc32)c1`, the inhibition is -1.74%. On to `Cc1ccc(C(=O)NC2CCC2)cc1-c1ccc(C(=O)NCC2CC2)cc1`, for which the inhibition turned out to be 4.6%. On to `c1ccc(-c2n[nH]cc2-c2ccnc(-c3ccc(OCCN4CCOCC4)cc3)c2)nc1`, for which the inhibition was -2.95%. `O=C1NC(=O)C(c2cccc(Cl)c2)=C1Nc1ccc(Cl)c(C(=O)O)c1`: the inhibition came out at 3.91%. For `C[C@@H](Oc1cc(-n2cnc3ccc(OC4CCN(C)CC4)cc32)sc1C(N)=O)c1ccccc1Cl`, the inhibition came out at 10.1%.

In the case of `CS(=O)(=O)CCNCc1ccc(-c2ccc3ncnc(Nc4ccc(OCc5ccccc5)c(Br)c4)c3c2)o1`, the inhibition stood at 5.02%. The value for `COc1cc(N2CCN(C(C)C)CC2)ccc1Nc1nc(Nc2ccc(F)cc2C(=O)NC[C@@H](O)CO)c2cc[nH]c2n1` was 5.32%; that for `Clc1ccc(CNc2nccc(-c3cnn4ncccc34)n2)cc1` was 0.93%; that for `COc1cc(Nc2ncc(-c3ccccc3)o2)cc(OC)c1OC` was -1.53%.

As to `O=C(Nc1n[nH]c2nc(-c3ccc(O)cc3)c(Br)cc12)C1CC1`, the inhibition came out at 6.4%. The result for `Fc1ccc(-c2ncn(C3CCNCC3)c2-c2ccnc(Oc3ccc4c(c3)OCO4)n2)cc1` reads 7.49%; that for `NC(=O)c1cc(-c2ccncc2)cc(-c2ccccc2)c1N`, 6.42%; that for `Fc1ccc(-c2ncn(C3CCNCC3)c2-c2ccnc(Oc3ccc(Oc4ccccc4)cc3)n2)cc1`, 5.87%.
